The values below come from PubChem BioAssay (Tox21).

Assay [1] can be described thus: qHTS assay to identify small molecule antagonists of the thyroid receptor (TR) signaling pathway (AID 743065). Note: nearly all actives have a fitted effect of over 55% in size. Note: potency is the fitted concentration of half-maximal effect. In short, it runs like this:
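GH3.TRE-Luc rat pituitary cells (two TREs driving luciferase) were dosed with compound, then stimulated with 1 nM T3 (final) for 23.5 h at 37 C. ONE-Glo luminescence was the read-out, with CellTiter-Fluor fluorescence as the cytotoxicity counter-screen.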
Background: Quantitative high-throughput screening tests each substance at several concentrations.

For assay [2], the system named is thyroid hormone receptor (rat, GH3 cells). Nature of the assay: qHTS assay to identify small molecule agonists of the thyroid receptor (TR) signaling pathway (AID 743066; calls by dose curve).
Assay [3] is described as follows: qHTS assay to identify small molecule antagonists of the estrogen receptor alpha (ER-alpha) signaling pathway - cell viability counter screen (AID 743074; calls by dose curve;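 note: HEK293 cells carrying ER-alpha-UAS-bla reporter stimulated with 17beta-estradiol; nearly all actives have a fitted effect of over 45% in size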).
Assay [4] in a line: qHTS assay to identify small molecule antagonists of the estrogen receptor alpha (ER-alpha) signaling pathway using the BG1 cell line - cell viability counter screen (AID 743081).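 Note: compound given together with 17beta-estradiol as the ER stimulus; series mostly up to about 70 µM; nearly all actives have a fitted effect of over 45% in size.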
In assay [5] the target is Aromatase (Homo sapiens) (UniProt P11511). As to the kind of experiment: qHTS assay to identify aromatase inhibitors (AID 743083). Note: nearly all actives have a fitted effect of over 55% in size. Note: potency is the fitted concentration of half-maximal effect.
A short description of assay [6]: qHTS assay to identify aromatase inhibitors - cell viability counter screen (AID 743084).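 Note: cells stimulated with testosterone during compound exposure; nearly all actives have a fitted effect of over 55% in size.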
Assay [7] in a line: qHTS assay to identify small molecule that activate the aryl hydrocarbon receptor (AhR) signaling pathway - cell viability counter screen (AID 743086).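 Note: HepG2 liver cells carrying the AhR DRE luciferase reporter; series mostly up to about 70 µM; nearly all actives have a fitted effect of over 45% in size.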 In short, it runs like this: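 HepG2-AhR-luc (HG2L7.5c1) cells, 4000/well, treated 24 h at 37 C with compound; viability measured as CellTiter-Fluor fluorescence after 30 min in the same wells as the luciferase read.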
The target of assay [8] is Peroxisome proliferator-activated receptor gamma (Homo sapiens) (UniProt P37231). Nature of the assay: qHTS assay to identify small molecule agonists of the peroxisome proliferator-activated receptor gamma (PPARg) signaling pathway (AID 743094; active = well fitted activation curve with a large enough effect in the signal ratio in the repeat runs, not every such curve was filed as active; inconclusive = weak or mixed curves, or effect the other way; inactive = no such curve, though single readings can be large or run the other way; the % refers to the signal ratio). In short, it runs like this: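 Beta-lactamase FRET fluorescence was the read-out after a 1 h room-temperature substrate step, following 17 h compound treatment at 37C of HEK293H cells expressing a UAS-driven bla reporter responsive to PPARg.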

Assay [9] concerns the target Aryl hydrocarbon receptor (Homo sapiens) (UniProt P35869). As to the kind of experiment: qHTS assay to identify small molecule that activate the aryl hydrocarbon receptor (AhR) signaling pathway (AID 743085).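 For activation: HG2L7.5c1 human HepG2 liver cells with stably integrated DRE-driven firefly reporter; series mostly up to about 70 µM.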 Note: nearly all actives have a fitted effect of over 15% in size. Note: potency is the fitted concentration of half-maximal effect. In short, it runs like this: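 Stably transfected human liver carcinoma cells (HG2L7.5c1; 20 DRE-firefly luciferase) were incubated 5 h, dosed, and kept 24 h at 37C. Agonism was scored from increased luciferase luminescence.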

Assay [10] has as its target Estrogen receptor (Homo sapiens) (UniProt P03372). As to the kind of experiment: qHTS assay to identify small molecule agonists of the estrogen receptor alpha (ER-alpha) signaling pathway (AID 743075; calls by dose curve).
The target is the same in assay [11]. As to the kind of experiment: qHTS assay to identify small molecule agonists of the estrogen receptor alpha (ER-alpha) signaling pathway using the BG1 cell line (AID 743079). Note: nearly all actives have a fitted effect of over 20% in size.
Assay [12] is described as follows: qHTS assay to identify small molecule antagonists of the peroxisome proliferator-activated receptor gamma (PPARg) signaling pathway - cell viability counter screen (AID 743194). Note: nearly all actives have a fitted effect of over 55% in size. Note: potency is the fitted concentration of half-maximal effect. In short, it runs like this: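 Cytotoxicity counter screen in PPARg-bla HEK293H cells, same wells as reporter assay. Compounds plus 50 nM rosiglitazone (final) for 17 h at 37 C, then viability read by CellTiter-Glo luminescence.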

Assay [13] is described as follows: qHTS assay for small molecule activators of the heat shock response signaling pathway - cell viability counter screen (AID 743209). Note: nearly all actives have a fitted effect of over 50% in size. Note: potency is the fitted concentration of half-maximal effect. In short, it runs like this:
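Luminescence from CellTiter-Glo, added after the beta-lactamase FRET read, gave the viability signal. Cells were HSE-bla HeLa treated with DMSO-dissolved compounds for 5 h at 37 C following overnight plating.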

A short description of assay [14]: qHTS assay for small molecule activators of the heat shock response signaling pathway (AID 743210; active = well fitted activation curve with a large enough effect in the signal ratio in the repeat runs, with a control signal flat, not every such curve was filed as active; inconclusive = weak or mixed curves; the % refers to the signal ratio; note: series mostly up to about 63 µM). In short, it runs like this: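 HSE-bla HeLa cells (beta-lactamase reporter under heat shock response elements), plated overnight, then exposed to compounds 5 h at 37 C; LiveBLAzer B/G FRET substrate added, 2.5 h at room temperature, fluorescence intensity read.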

Assay [15] has as its target Estrogen receptor (Homo sapiens) (UniProt P03372). Nature of the assay: qHTS assay to identify small molecule antagonists of the estrogen receptor alpha (ER-alpha) signaling pathway (AID 743069; active = well fitted curve in the direction sought with a large enough effect in the signal ratio in the repeat runs, not every such curve was filed as active; inconclusive = weak or mixed curves, or effect the other way; inactive = no such curve, though single readings can be large or run the other way; the % refers to the signal ratio; note: potency is the fitted concentration of half-maximal effect). In short, it runs like this:
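HEK293 ER-alpha-UAS-bla GripTite cells, held overnight in 2% charcoal-stripped FBS, 5,000 cells/well, preincubated 4 h, then compound plus 17beta-estradiol for 18 h at 37C. Beta-lactamase read by LiveBLAzer B/G FRET substrate, 2 h at room temperature.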

The nature of assay [16]: qHTS assay to identify small molecule antagonists of the estrogen receptor alpha (ER-alpha) signaling pathway using the BG1 cell line (AID 743080; calls by dose curve; note: nearly all actives have a fitted effect of over 25% in size; note: potency is the fitted concentration of half-maximal effect). In short, it runs like this:
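Antagonist mode: compounds in DMSO were pinned onto BG1-Luc-4E2 cells alongside 17beta-estradiol agonist, incubated 21.5 h, and ERE-driven luciferase measured with ONE-Glo. Cytotoxicity was multiplexed using CellTiter-Fluor fluorescence.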

A short description of assay [17]: qHTS assay for small molecule agonists of the antioxidant response element (ARE) signaling pathway (AID 743202; active = well fitted activation curve with a large enough effect in the signal ratio in the repeat runs, not every such curve was filed as active; inconclusive = weak or mixed curves, or effect the other way; inactive = no such curve, though single readings can be large or run the other way; the % refers to the signal ratio). In short, it runs like this: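 ARE-bla HepG2 cells (beta-lactamase reporter under the antioxidant response element), plated 5 hours, then exposed to compounds 16 hours at 37 C. LiveBLAzer B/G FRET substrate added for 2 hours at room temperature; fluorescence intensity read.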

Assay [18] is described as follows: qHTS assay to identify small molecule agonists of the peroxisome proliferator-activated receptor delta (PPARd) signaling pathway - cell viability counter screen (AID 743211). Note: nearly all actives have a fitted effect of over 55% in size. Note: potency is the fitted concentration of half-maximal effect. In short, it runs like this:
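In the same wells used for beta-lactamase reporter measurement, cytotoxicity is scored by CellTiter-Glo. HEK293H PPARd-bla cells receive compound for 17 h at 37C following a 5 h settling period.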

Where “and” joins values, the source holds several entries; their conditions need not be identical. Equal entries are not always repeated. Calls of active or inactive are those of the source. Unless noted, calls come from the whole dose curve; as a rule, active = well fitted curve in the direction sought with a large enough effect in the repeat runs; inconclusive = weak or mixed curves; inactive = no such curve, though single readings can be large; an effect the other way counts as inactive or inconclusive.

Sequence of Peroxisome proliferator-activated receptor gamma (Homo sapiens) (P37231 whole entry, looked up): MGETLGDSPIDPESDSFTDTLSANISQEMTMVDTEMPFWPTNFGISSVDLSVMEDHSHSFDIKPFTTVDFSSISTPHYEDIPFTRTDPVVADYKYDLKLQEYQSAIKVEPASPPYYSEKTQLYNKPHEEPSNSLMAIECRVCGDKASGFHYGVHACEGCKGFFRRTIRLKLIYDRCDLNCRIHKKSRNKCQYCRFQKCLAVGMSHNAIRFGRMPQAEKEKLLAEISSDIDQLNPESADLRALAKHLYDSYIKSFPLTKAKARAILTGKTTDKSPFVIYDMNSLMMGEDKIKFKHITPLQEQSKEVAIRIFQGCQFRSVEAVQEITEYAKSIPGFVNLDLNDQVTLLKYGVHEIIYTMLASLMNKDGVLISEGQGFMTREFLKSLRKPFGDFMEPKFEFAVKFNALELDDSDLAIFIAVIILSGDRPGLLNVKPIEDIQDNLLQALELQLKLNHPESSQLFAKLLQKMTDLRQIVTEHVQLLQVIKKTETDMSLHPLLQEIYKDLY
Sequence of Aryl hydrocarbon receptor (Homo sapiens) (P35869 whole entry, looked up): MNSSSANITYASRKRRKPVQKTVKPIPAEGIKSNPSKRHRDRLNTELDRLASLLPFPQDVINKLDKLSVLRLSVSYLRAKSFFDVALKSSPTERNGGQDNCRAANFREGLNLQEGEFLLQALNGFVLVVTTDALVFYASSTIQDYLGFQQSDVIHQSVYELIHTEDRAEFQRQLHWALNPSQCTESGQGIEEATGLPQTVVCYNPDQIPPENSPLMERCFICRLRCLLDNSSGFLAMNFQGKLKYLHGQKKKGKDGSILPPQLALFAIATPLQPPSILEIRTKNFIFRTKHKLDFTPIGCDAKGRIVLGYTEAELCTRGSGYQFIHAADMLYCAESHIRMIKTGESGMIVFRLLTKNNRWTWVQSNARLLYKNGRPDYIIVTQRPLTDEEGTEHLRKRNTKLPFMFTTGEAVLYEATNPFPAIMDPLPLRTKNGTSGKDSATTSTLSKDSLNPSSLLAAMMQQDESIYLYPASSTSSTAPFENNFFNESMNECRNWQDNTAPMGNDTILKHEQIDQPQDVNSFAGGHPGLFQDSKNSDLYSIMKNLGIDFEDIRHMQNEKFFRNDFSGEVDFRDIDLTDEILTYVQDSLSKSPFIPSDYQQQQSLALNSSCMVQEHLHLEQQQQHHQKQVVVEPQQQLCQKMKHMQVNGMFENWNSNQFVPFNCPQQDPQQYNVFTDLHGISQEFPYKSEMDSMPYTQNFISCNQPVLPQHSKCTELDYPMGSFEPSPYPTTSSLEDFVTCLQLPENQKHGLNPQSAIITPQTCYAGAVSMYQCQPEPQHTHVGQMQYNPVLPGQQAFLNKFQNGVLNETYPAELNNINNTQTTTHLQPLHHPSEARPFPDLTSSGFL
Sequence of Aromatase (Homo sapiens) (P11511 whole entry, looked up): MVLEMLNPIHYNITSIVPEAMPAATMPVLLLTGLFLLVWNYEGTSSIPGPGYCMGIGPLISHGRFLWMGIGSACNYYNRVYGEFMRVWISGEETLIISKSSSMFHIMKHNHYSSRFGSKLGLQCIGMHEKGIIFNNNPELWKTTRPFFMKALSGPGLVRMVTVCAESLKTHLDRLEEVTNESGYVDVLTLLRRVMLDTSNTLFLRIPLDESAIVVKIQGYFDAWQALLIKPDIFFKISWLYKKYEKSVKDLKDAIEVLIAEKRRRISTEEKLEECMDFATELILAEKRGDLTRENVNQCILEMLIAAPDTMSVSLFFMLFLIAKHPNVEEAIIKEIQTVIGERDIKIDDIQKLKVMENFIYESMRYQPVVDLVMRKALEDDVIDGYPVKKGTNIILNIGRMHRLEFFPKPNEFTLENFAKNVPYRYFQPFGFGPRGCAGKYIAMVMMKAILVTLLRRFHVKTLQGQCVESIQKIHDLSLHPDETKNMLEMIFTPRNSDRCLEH
Sequence of Estrogen receptor (Homo sapiens) (P03372 whole entry, looked up): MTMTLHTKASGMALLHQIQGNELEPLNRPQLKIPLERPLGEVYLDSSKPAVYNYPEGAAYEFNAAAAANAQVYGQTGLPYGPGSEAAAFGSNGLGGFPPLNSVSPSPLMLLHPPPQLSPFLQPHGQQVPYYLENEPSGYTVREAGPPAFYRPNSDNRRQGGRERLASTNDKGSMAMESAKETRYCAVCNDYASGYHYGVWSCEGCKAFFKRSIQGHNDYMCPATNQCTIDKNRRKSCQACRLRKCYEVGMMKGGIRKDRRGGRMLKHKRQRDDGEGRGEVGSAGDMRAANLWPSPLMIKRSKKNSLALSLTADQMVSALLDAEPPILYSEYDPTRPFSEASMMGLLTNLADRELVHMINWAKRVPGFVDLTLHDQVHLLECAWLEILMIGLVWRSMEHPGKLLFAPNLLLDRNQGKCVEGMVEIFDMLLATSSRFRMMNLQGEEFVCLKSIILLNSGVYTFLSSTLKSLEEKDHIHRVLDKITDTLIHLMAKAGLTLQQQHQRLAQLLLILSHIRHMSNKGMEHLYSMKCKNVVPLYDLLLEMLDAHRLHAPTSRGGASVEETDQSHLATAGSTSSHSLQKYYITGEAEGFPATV

For the compound `C[C@@H]1O[C@@H]1P(=O)(O)O`, the Potency entry in [1], in assay [2], in assay [3], in [4], in assay [5] and in assay [6] was “inactive” throughout. Besides, the Potency entry in [7] and in assay [8] was “inactive” in each case.
For the compound `CC[N+](CC)(CC)CCC(O)(c1ccccc1)C1CCCCC1` (configuration not stated), the Potency entry in assay [3], in assay [5], in assay [6], in assay [9], in assay [7] and in assay [8] was “inactive” in each case.
Consider `CC(O)(c1ccc(Cl)cc1)c1ccc(Cl)cc1`, for which the Potency entry in assay [2], in [3], in assay [10], in assay [11], in [4] and in [9] was “inactive” in each case. Moreover, the Potency entry in assay [7], in assay [12] and in [13] was “inactive” throughout. Also, in [5], the Potency was 61.1 µM (active). For the same compound, the outcome in [14] was inactive.
As for `O=C(O)[C@@H]1C[C@H](CP(=O)(O)O)CCN1`, the Potency result in assay [15], in [3], in [10], in assay [11], in [16] and in assay [4] was “inactive” each time. In addition, the Potency entry in [5], in assay [6], in assay [9], in [7] and in [8] was “inactive” in each case.
Turning to `O=C1CCCCCCCCCCCCCC1`, the Potency result in assay [2], in assay [15], in assay [3], in assay [10], in [11] and in [16] was “inactive” each time. Also, the Potency entry in [4], in assay [7], in assay [12], in assay [17] and in assay [18] was “inactive” in each case. Besides, the compound was called inactive in [14].
As for `CC1(C)S[C@@H]2[C@H](NC(=O)[C@@H](NC(=O)N3CCNC3=O)c3ccccc3)C(=O)N2[C@H]1C(=O)O`, the Potency entry in assay [15], in [3], in assay [10], in assay [11], in assay [16] and in assay [4] was “inactive” throughout. The Potency result in assay [5], in assay [6], in assay [9], in assay [7] and in assay [8] was “inactive” each time.
Regarding `O=C(CCN1CCC(c2ccccc2)C1)c1ccc2c(c1)OCCO2` (configuration not stated), the Potency in [1] was 26.6 µM (active); in [13], 13.3 µM (active). Further, the Potency entry in assay [15], in [3], in [10], in assay [11], in [16] and in assay [4] was “inactive” in each case. For the same compound, the Potency entry in [9], in assay [7], in assay [8], in assay [12] and in assay [18] was “inactive” in each case.
Turning to `COc1cc2c(cc1OC)[C@@H](Cc1cc(OC)c(OC)c(OC)c1)[N+](C)(CCCOC(=O)CC/C=C/CCC(=O)OCCC[N+]1(C)CCc3cc(OC)c(OC)cc3[C@H]1Cc1cc(OC)c(OC)c(OC)c1)CC2` (some centres not stated), the Potency result in [3], in assay [4], in assay [5], in [6] and in assay [7] was “inactive” each time.
Turning to `CO[C@H](C(=O)[C@@H](O)[C@@H](C)O)C1Cc2cc3cc(O[C@H]4C[C@@H](O[C@H]5C[C@@H](O)[C@H](O)[C@@H](C)O5)[C@@H](O)[C@@H](C)O4)c(C)c(O)c3c(O)c2C(=O)[C@H]1O[C@H]1C[C@@H](O[C@H]2C[C@@H](O[C@H]3C[C@](C)(O)[C@H](O)[C@@H](C)O3)[C@H](O)[C@@H](C)O2)[C@H](O)[C@@H](C)O1` (some centres not stated), the Potency in assay [1] was 335 nM (active) and 237 nM (active); in [15], 301 nM [inconclusive] (active) and 190 nM [inconclusive] (active); in assay [16], 266 nM (active) and 335 nM (active); in [5], 841 nM (active) and 668 nM (active); in assay [9] it was 0.237 µM (active). For the same compound, the Potency entry in assay [3], in assay [10], in assay [4] and in assay [6] was “inactive” in each case.
As to `CCCCCCCCCCCCN1CCCC1=O`, the Potency entry in assay [2], in [4], in [5], in assay [6], in assay [7] and in assay [8] was “inactive” each time. Moreover, the Potency is 54.9 µM (active) in assay [12], 21.9 µM (active) in assay [13] and 54.9 µM (active) in assay [18].
`O=C(O)c1cc(O)c2c(c1)[C@H]([C@H]1c3cc(C(=O)O)cc(O)c3C(=O)c3c(O[C@@H]4O[C@H](CO)[C@@H](O)[C@H](O)[C@H]4O)cccc31)c1cccc(O[C@@H]3O[C@H](CO)[C@@H](O)[C@H](O)[C@H]3O)c1C2=O`: the Potency entry in assay [1], in [2], in assay [3], in assay [4], in [5] and in [6] was “inactive” throughout. Besides, the Potency result in assay [9], in [7] and in [8] was “inactive” in each case.
As to `CO/N=C(\C(=O)N[C@@H]1C(=O)N2C(C(=O)O)=C(CSc3cnns3)CS[C@H]12)c1csc(N)n1`, the Potency entry in assay [15], in [3], in [10], in [11], in [16] and in assay [4] was “inactive” throughout. The Potency entry in assay [5], in [6], in assay [9], in assay [7] and in assay [8] was “inactive” throughout.
For `O=C1CCC/C=C\CCCCCCCCCC1`, the Potency result in assay [2], in assay [3], in [4], in assay [6], in [9] and in assay [7] was “inactive” in each case. In addition, the Potency entry in assay [12], in [17], in assay [13] and in assay [18] was “inactive” throughout. Further, the Potency in assay [5] is 30.6 µM (active).
As for `CCCCCCCC1CCC(=O)O1` (configuration not stated), the Potency result in assay [1], in assay [2] and in [9] was “inactive” in each case.
For `Cc1cn([C@H]2C[C@H](O)[C@@H](CO)O2)c(=O)[nH]c1=O`, the Potency result in [15], in assay [3], in assay [10], in [11], in assay [16] and in assay [4] was “inactive” throughout. Further, the Potency entry in assay [5], in assay [6], in [9], in assay [7] and in assay [8] was “inactive” in each case.
As to `CC/C(=C(/CC)c1ccc(OP(=O)(O)O)cc1)c1ccc(OP(=O)(O)O)cc1`, the Potency entry in [1], in assay [2], in assay [4], in [5], in [6] and in assay [9] was “inactive” in each case. The Potency entry in [7] and in [8] was “inactive” throughout.
As for `CS(=O)(=O)c1ccc([C@@H](CC2CCCC2)C(=O)Nc2cnccn2)cc1Cl`, the Potency entry in assay [2], in assay [5] and in assay [9] was “inactive” in each case.
With `CCCn1c(=O)[nH]c(=O)c2[nH]cnc21`, the Potency result in [3], in [4] and in assay [7] was “inactive” throughout.
In the case of `CC[C@H](C)C(=O)O[C@H]1CCC=C2C=C[C@H](C)[C@H](CC[C@@H]3C[C@@H](O)CC(=O)O3)[C@H]21`, the Potency entry in assay [2], in assay [3], in assay [10], in assay [11], in assay [4] and in [6] was “inactive” in each case. Further, the Potency entry in assay [9], in assay [7] and in assay [8] was “inactive” each time.
As to `CC(=O)N(C)C`, the Potency result in [1] and in assay [9] was “inactive” throughout.
For the compound `CCCCCCCCCCCCCCCCCCOCC(COP(=O)([O-])OCC[N+](C)(C)C)OC` (configuration not stated), the Potency result in assay [2], in assay [15], in assay [3], in assay [10], in assay [11] and in assay [16] was “inactive” in each case. The Potency result in [4], in assay [5], in assay [6], in assay [9], in assay [7] and in assay [8] was “inactive” in each case.
